According to PubChem BioAssay:
“And” between values parts separate entries of the source, which are not always exact repeats. Equal entries are not always repeated. The source made the active and inactive calls.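 How the source made its calls, unless noted: active means compounds whose cell count with miR-34 switched on is under 0.7 times the count with it off; inactive means the rest.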

What was measured:
[1] = stimulators of nuclear beta-catenin in C2C12, primary screen, imaging, WNT3A-conditioned medium, mouse C2C12, NPC library (AID 1117326; in the data active means nuclear beta-catenin stimulation mostly above about 4.2%, no sharp cut-off; inactive means mostly below about 10%; further: reference of the scale not given here); details: stronger effect = higher value
[2] = stimulators of insulin release from INS-1E, primary screen, cell-based, 5 mM glucose, NPC library (AID 1117329;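 active means compound raises insulin release from rat beta cells at 5 mM glucose, no numeric limit stated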; further: reference of the scale not given here); details: rat INS-1E insulin secretion, at 10 µM, stronger effect = higher value
[3] = growth inhibition of GSK3B-pretreated HCT116 cells – cell-based, CellTiter-Glo, 0.2 to 20 µM (AID 1117336;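 active means compounds lowering colon cancer cell viability after pretreatment blocking the GSK3B kinase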); details: HCT116 viability after GSK3B inhibitor, at 20 µM, stronger effect = higher value
[4] = inhibition of endothelial tube formation, primary screen, imaging, VEGF stimulated, CD31 staining, tube area, NPC library (AID 1117340;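 active means compound that reduces growth-factor-driven endothelial tube area in a mixed cell culture, no cutoff stated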); details: VEGF-stimulated ADSC/ECFC co-culture, at 10 µM, stronger effect = higher value
[5] = glucagon-like peptide 1 release enhancers, primary assay, NCI-H716 cell line, NPC library (AID 1117341;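 active means compound raises GLP1 secretion from the human gut endocrine cells, with no numeric limit stated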; further: reference of the scale not given here); details: NCI-H716 cells, at 10 µM, stronger effect = higher value
[6] = HCT116 colon cancer cell growth inhibition, primary screen, CellTiter-Glo luminescence, NPC library (AID 1117342;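 active means compounds that lower survival of HCT116 colon cancer cells in the luminescence readout, no numeric limit stated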); details: at 20 µM (top of the series)
[7] = CellTiter-Glo luminescent readout of SW480 viability loss, NPC library primary (AID 1117343;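 active means compounds that lower viability of the colon cancer cells in the luminescence readout, with no numeric limit stated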); details: CellTiter-Glo luminescence; at 20 µM (top of the series) unless noted
[8] = decreased DLD-1 cellular survival, CellTiter-Glo luminescent readout, NPC compound collection, primary HTS (AID 1117346;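 active means compounds that lower survival of DLD-1 colon cancer cells in the luminescence readout, no cutoff given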); details: DLD-1 viability, CellTiter-Glo luminescence; at 20 µM (top of the series)
[9] = sensitizers of A549 cells to miR-34 induction, primary screen, imaging, A549 dox-inducible miR-34, nuclei and caspase counts (AID 1347080); details: A549 miR-34 inducible, Hoechst nuclei count, 48 h
[10] = phospholipid biosynthesis inhibitors in animal cells, primary screen, cell-based, LOPAC library, screen 4 (AID 1347384; call rule not given here); details: phospholipid biosynthesis inhibition screen, at 10 µM
[11] = viability rescue of complex I mutant cybrids, primary screen, cell-based, galactose medium, ATP luminescence (AID 1645843;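 active means z-score of at least 1.8 in each of two replicates, scored against plate mean and spread of sample wells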;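 further: positive z means more ATP and so rescue of galactose-driven cybrid death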); details: complex I mutant cybrid cells, 72 h, stronger effect = higher value
[12] = survival rescue of mitochondrial mutant cells in low glucose, primary screen, MELAS cybrids, Rieske KO mouse fibroblasts, CellTiter-Glo (AID 1508586;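 active means mean z-score across replicates of 1.96 or higher in either the MELAS or the Rieske mutant cell line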;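 further: z relative to plate mean and SD of compound and empty wells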)
[13] = stronger effect = lower value, cell number ratio, induced over uninduced
[14] = measured here: relative caspase fold change +Dox/-Dox
[15] = measured here: total cells with miR-34 induction, stronger effect = lower value
[16] = measured here: total cells without miR-34 induction
[17] = MELAS cybrid survival, CellTiter-Glo 48 h, stronger effect = higher value
[18] = Rieske KO mouse fibroblast survival, CellTiter-Glo 72 h

SMILES | nuclear beta-catenin stimulation ([1]; at 10 µM) | nuclear beta-catenin stimulation ([1]; stimulation, at 2 µM) [%] | insulin secretion stimulation [2] | viability decrease [3] | tube area decrease [4] | GLP1 secretion stimulation [5] | inhibition of viability [6] | viability decrease (inhibition) [7] | viability decrease (inhibition) [8] | fold change [9, 13] | fold change [9, 14] | cell count [9, 15] | cell count [9, 16] | outcome [10] | z-score [11] | z-score [12, 17] | z-score [12, 18]
CC(C)(C)c1ccc(C(=O)CCCN2CCC(OC(c3ccccc3)c3ccccc3)CC2)cc1 | 0.6% (inactive) | 11.9 | 1% (inactive) | 111% (active) | 102% (active) | 6% (inactive) | 114% (active) | 133% (active) | 101% (active) | 1.42 (inactive) | 0.93 | 1290 | 913 | inactive | -0.865 (inactive) |  | 
CCCCCCCCCCCCCCCCO | -0.4% (inactive) | 0.7 | -0.5% (inactive) | -1.35% (inactive) | -0.9% (inactive) | -3.8% (inactive) | -2.3% (inactive) | 21.5% (inactive) | 5.6% (inactive) | 0.9 (inactive) | 0.439 | 8310 | 9230 |  |  | -0.285 (inactive) | -0.121
NC(=O)c1cn(Cc2c(F)cccc2F)nn1 | 0.5% (inactive) | 2.9 | -2.7% (inactive) | -3.55% (inactive) | -8.7% (inactive) | -0.1% (inactive) | 18.7% (inactive) | 11.5% (inactive) | 5.25% (inactive) | 1.05 (inactive) and 0.933 (inactive) | 0.739 and 0.557 | 10500 and 8320 | 10000 and 8930 | inactive | 0.155 (inactive) | -0.0452 (inactive) | -0.156
COC(=O)C1=C(C)NC(C)=C(C(=O)OC(C)(C)CN(C)CCC(c2ccccc2)c2ccccc2)C1c1cccc([N+](=O)[O-])c1 (centres undefined) | 22.4% (inactive) | -0.9 | 1.3% (inactive) | 93.2% (active) | 90.2% (active) | -3.7% (inactive) | 94% (active) | 127% (active) | 92.5% (active) | 1.26 (inactive) and 0.934 (inactive) | 1.89 and 0.993 | 1980 and 4820 | 1570 and 5160 | active | -1.52 (inactive) and -2.66 (inactive) | -0.809 (inactive) | -0.0835
O=c1[nH]c(=O)n([C@H]2C[C@H](O)[C@@H](CO)O2)cc1Br | 0.6% (inactive) | -1.1 | 0.6% (inactive) | 17.6% (inactive) | 54.6% (active) | 0.6% (inactive) | 14.8% (inactive) | 18.4% (inactive) | 34.2% (inactive) | 0.769 (inactive) | 2.25 | 7520 | 9790 | inactive | 5.63 (active) |  | 
